Source: PubChem BioAssay
HTRA1 inh – blocks human HTRA1 serine peptidase. 0.5% of 340,000 active. Q92743. recombinant HTRA1, FP-rhodamine activity-based probe, fluorescence polarization. inhibition, % at 5.96 µM; in the data active = inhibition above about 36%
PAFAH1B3 FP inh – PAFAH1B3 (human) inhibition; recombinant PAFAH1B3, FP-rhodamine probe, fluorescence polarization; inhibition, % at 3.39 µM; 0.28% of 340,000 active; AID 492972;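 active = inhibition above the screen-wide average of all tested compounds plus 3 SD, cut at about 25% in these data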
Target sequence (Q15102 whole entry, looked up): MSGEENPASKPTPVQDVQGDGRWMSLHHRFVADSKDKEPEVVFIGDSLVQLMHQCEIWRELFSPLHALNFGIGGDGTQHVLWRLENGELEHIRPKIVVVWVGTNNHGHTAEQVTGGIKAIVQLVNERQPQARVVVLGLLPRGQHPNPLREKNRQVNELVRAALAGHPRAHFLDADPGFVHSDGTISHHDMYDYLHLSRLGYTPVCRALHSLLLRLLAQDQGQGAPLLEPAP
pPAFAH FP inh – pPAFAH (human) enzyme inhibition; Q13093; recombinant pPAFAH, FP-rhodamine probe fluorescence polarization; inhibition, % at 3.39 µM; 1.5% of 330,000 active;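 active = inhibition above the mean inhibition across the screen plus 3 SD, cut at about 25% in these data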;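 note: inhibitors block binding of the rhodamine activity-based probe so polarization drops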
PAFAH1B2 FP inh – inhibitors of human PAFAH1B2 | recombinant PAFAH1B2, FP-rhodamine activity probe, fluorescence polarization | inhibition, % at 3.39 µM | 1.2% of 340,000 active | AID 492953;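 active = inhibition above the mean of all tested compounds plus 3 SD, cut at about 24% in these data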
Target sequence (P68402 whole entry, looked up): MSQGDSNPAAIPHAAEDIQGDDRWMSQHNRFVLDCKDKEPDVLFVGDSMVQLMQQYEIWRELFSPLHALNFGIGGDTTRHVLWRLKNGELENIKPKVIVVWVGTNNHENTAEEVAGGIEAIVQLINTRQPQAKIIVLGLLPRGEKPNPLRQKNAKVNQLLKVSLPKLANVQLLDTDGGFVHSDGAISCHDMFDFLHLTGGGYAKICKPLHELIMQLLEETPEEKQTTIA
DAGLB inh – diacylglycerol lipase beta (human) inhibition; Q8NCG7; HEK293T DAGLB membrane lysate, EnzChek fluorogenic substrate; inhibition, % at 5.17 µM; 0.059% of 340,000 active; in the data active = inhibition above about 34%
PAFAH2 FP inh – inhibitors of human PAFAH2 | Q99487 | recombinant PAFAH2, FP-rhodamine activity probe, fluorescence polarization | inhibition, % at 3.39 µM | 0.99% of 340,000 active | AID 492956;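 active = inhibition above the mean over all tested compounds plus 3 SD, cut at about 30% in these data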;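 note: inhibitors block probe labeling of enzyme so polarization drops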
PAFAH2 FP conf – confirmation of human PAFAH2 inhibitors. inhibition, % at 3.39 µM. AID 493030. 65% of 2,300 active. shares compounds with PAFAH2 FP inh. recombinant PAFAH2, FP-rhodamine activity probe, fluorescence polarization;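 active = mean inhibition over three repeats above a set limit taken from the earlier primary screen, cut at about 30% in these data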;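 note: inhibitor blocks binding of rhodamine activity probe so polarization falls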
Hits are given with their value; n = inactive; x = not tested or not shown. This is a sample that favours compounds with a hit; in the whole collection about 2.8% have one here.

SMILES	HTRA1 inh	PAFAH1B3 FP inh	pPAFAH FP inh	PAFAH1B2 FP inh	DAGLB inh	PAFAH2 FP inh	PAFAH2 FP conf
C#CCN1[C@@H]2CCN(C2)c2cc(Br)ccc2S1(=O)=O	n	n	x	n	n	n	x
COc1ccc(N(C(=O)c2ccco2)C(C(=O)NC2CCCCC2)c2ccccc2)cc1 (stereo not given)	n	n	n	n	n	n	x
CC(C)(C)[C@H]1COC(=O)CCCC/C=C\C[C@H](CC(=O)N(CCO)Cc2ccccc2)C(=O)N1	n	n	n	n	n	n	x
COc1cc(OC)c(C(=O)OCC(=O)NCCC2=CCCCC2)cc1OC	n	n	n	n	n	n	x
S=C(Nc1ccccc1Cl)N1CCN(Cc2ccccc2)CC1	n	n	n	n	n	n	x
COc1ccc(C(=O)OCC(=O)Nc2ccc(F)cc2F)cc1OC	n	n	n	n	n	76.2	72.5
COc1ccc(OC)c(/C=C/C(=O)OCC(=O)NCc2ccco2)c1	n	n	n	n	n	40	n
CC(C)C(=O)Nc1ccc(C(=O)Nc2ccc(S(=O)(=O)N3CCOCC3)cc2)cc1	n	n	n	n	n	n	x
CC(=O)Nc1ccc(S(=O)(=O)N2CCC(C(=O)NCCC(=O)NCc3ccccc3)CC2)cc1	n	n	n	n	n	n	x
Cc1ccc(C(=O)OCC(=O)NC2CC2)s1	n	n	n	n	n	70	55
O=C(NC1CCN(Cc2ccc(Cl)c(Cl)c2)CC1)c1ccccc1	n	n	n	n	n	n	x
COc1ccc(C(=O)OCC(=O)c2c[nH]c3ccccc23)cc1OC	n	n	n	n	n	46.7	43.9
CN(C)C(CNC(=O)c1cccc(S(=O)(=O)N2CC3(C)CC2CC(C)(C)C3)c1)c1ccco1 (stereo not given)	n	n	n	n	n	n	x
O=C(OC1CCCC1)c1ccc(Cl)cc1Cl	n	n	x	n	n	n	x
COCc1cc(C(C)=O)ccc1OCC(=O)Nc1ccc(NC(C)=O)cc1	n	n	n	n	n	n	x
CCC(C(=O)N1CCN(Cc2ccc3c(c2)OCO3)CC1)n1c(=O)[nH]c2ccccc2c1=O (stereo not given)	n	n	n	n	n	n	x
Clc1ccccc1CNc1nc2ccccc2n2cnnc12	n	n	n	n	n	n	x
COc1ccccc1CNC(=O)COC(=O)/C=C/c1cccs1	n	n	n	n	n	50	37
O=C(COC(=O)/C=C/c1ccc(Cl)cc1)Nc1ccccc1	n	n	n	n	n	72.9	71.9
Cc1ccc(S(=O)(=O)N(C)c2ccc(OCC(=O)N3CCCCC3)cc2)cc1	n	n	n	n	n	n	x
CC(CCc1ccccc1)NC(=O)COC(=O)CC1CC2CCC1C2 (stereo not given)	n	n	n	n	n	30	n
CCc1ccccc1Nc1ccc(C(=O)O)cc1N	n	n	n	n	n	n	x
CN(CC(=O)Nc1ccc(F)cc1)C(=O)COC(=O)/C=C/c1cccs1	n	n	n	n	n	n	x
COc1ccc(C(=O)O/N=C(\N)Cc2ccc(Cl)c(Cl)c2)cc1OC	n	n	n	n	n	90.3	81.6
CCOc1ccc(NC(=O)COC(=O)c2ccc3c(c2)OCCO3)cc1	n	n	n	n	n	60	54
SMILES	HTRA1 inh	PAFAH1B3 FP inh	pPAFAH FP inh	PAFAH1B2 FP inh	DAGLB inh	PAFAH2 FP inh	PAFAH2 FP conf
COc1ccc(N2CCN(C(=O)CN(Cc3ccc(Cl)cc3)S(C)(=O)=O)CC2)cc1	n	n	n	n	n	n	x
O=C(COC(=O)c1ccc(F)c(S(=O)(=O)N2CCCCC2)c1)NCc1ccc(F)cc1	n	n	n	n	n	32.3	n
O=C(NCCc1ccccc1)C(=O)NCC1OCCN1S(=O)(=O)c1cc(F)ccc1F (stereo not given)	n	n	n	n	n	n	x
COc1ccccc1NC(=O)COC(=O)c1cc2c(s1)CCC2	n	n	x	n	n	54.4	38.5
c1ccc(Nc2cccc(Nc3ccccc3)n2)cc1	n	n	n	n	n	n	x
Cc1ccc(C)c(OCC(=O)Nc2ccccc2C(=O)N2CCOCC2)c1	n	n	n	n	n	n	x
Cn1c(N)c(C(=O)CSc2nnc(C3CC3)n2-c2ccccc2)c(=O)[nH]c1=O	n	n	n	n	n	n	x
COc1ccc(/C=C/C(=O)OCC(=O)NCc2ccco2)c(OC)c1	n	n	n	n	n	74	69
COc1ccc(C(=O)OCC(=O)NCc2ccco2)cc1S(=O)(=O)N1CCN(c2cccc(Cl)c2)CC1	n	n	n	n	n	32	35
Cc1ccc(C)c(S(=O)(=O)Nc2ccc3oc(C)c(C(=O)O)c3c2)c1	n	n	n	n	n	37.6	n
CCSC1=NSC2=NC(=O)/C(=C\c3coc4ccccc4c3=O)C(=N)N12	n	n	n	n	n	33	n
C/C=C/C(=O)OCC(=O)Nc1ccc(OC)c(Cl)c1	n	n	n	n	n	38.6	n
Cc1n[nH]c(C)c1CCN(C)Cc1cn(C)nc1-c1ccccc1F	n	n	n	n	n	n	x
COc1ccccc1/C=N/OC(=O)c1ccc(F)cc1	n	n	n	n	n	77.3	64.0
Oc1c(C=NCc2ccccc2)sc2ccccc12	n	n	n	n	n	n	x
CC1CCC(C(C)C)C(OC(=O)COC(=O)c2ccc(N)cc2)C1 (stereo not given)	n	n	n	n	n	53	34
O=S(=O)(Nc1ncccn1)c1ccc(NC(=S)Nc2cccc(Cl)c2)cc1	x	x	n	x	x	x	x
O=S(=O)(O)c1cccc2cccc(Nc3ccccc3)c12	n	n	n	n	n	31	n
O=C(CCC(=O)N1CCCC1)Nc1ccc(Cl)c(Cl)c1	n	n	n	n	n	53.5	57.4
O=C(COC(=O)c1ccccc1F)Nc1cccnc1Cl	n	n	n	n	n	35	n
CCCn1c(C)cc(/C=C(\C#N)C(=O)OCC(=O)Nc2cccc(OC)c2)c1C	n	n	n	n	n	53.6	59.5
COc1ccc(CCNC(=O)CCCCC(=O)NCCc2ccc(OC)c(OC)c2)cc1OC	n	n	n	n	n	n	x
CCCCNC(=O)c1onc(CSc2cc(C)cc(C)c2)c1C(=O)O	n	n	n	n	n	37.9	n
CN(C(=O)COC(=O)c1ccc(CN2CCCC2=O)cc1)c1ccccc1	n	n	n	n	n	n	x
O=C(CN1CC(c2ccccc2)CC1=O)Nc1ccc2c(c1)OCO2 (stereo not given)	n	n	n	n	n	31.9	n
COc1ccc(NS(=O)(=O)c2cccc(C(=O)NCC3CCCO3)c2)cc1 (stereo not given)	n	n	n	n	n	n	x
COc1ccc(CNC(=O)COC(=O)CCOc2ccccc2)cc1	n	n	n	n	n	n	x
